This note sets out measurements from PubChem BioAssay (NCATS).

Assay [1] has as its target Rap guanine nucleotide exchange factor 3 (Homo sapiens) (UniProt O95398). The assay is described as follows: Confirmatory qHTS for antagonist of cAMP-regulated guanine nucleotide exchange factor 3 (EPAC1) (AID 1645880). Further: nearly all actives have a fitted effect of over 55% in size. Further: potency means the concentration at half of the fitted maximal effect.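 On activity, negative = inhibition: plate controls were DMSO only for no effect and full effect of the ATA control for full effect.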 To be noted: EPAC1 Rap1B-BODIPY-GDP exchange, fluorescence; activity, negative = inhibition: at 115 µM (top of the series). The method, boiled down:
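Released BODIPY-GDP fluoresces less than Rap1-bound BODIPY-GDP; the signal is followed at 480/540 nm at 5-min intervals over 30 min, after 5 min at room temperature. Reactions contain 100 nM EPAC1, 250 nM RAP1B-BODIPY-GDP and 50 uM GDP; results are normalized to ATA and DMSO.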
(Quantitative high-throughput screening tests each substance at several concentrations.)

For assay [2] the target is unchanged. As to the kind of experiment: Confirmatory qHTS for agonist of cAMP-regulated guanine nucleotide exchange factor 3 (EPAC1) (AID 1645881). Further: nearly all actives have a fitted effect of over 75% in size. Further: potency means the concentration at half of the fitted maximal effect.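 On activation: EPAC1 catalysed release of BODIPY-GDP from Rap1B seen as fluorescence loss; 100% = effect of cAMP agonist control.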 To be noted: EPAC1 Rap1B BODIPY-GDP exchange fluorescence; series mostly up to 154 µM.
Assay [3] has as its target Rap guanine nucleotide exchange factor 4 (Homo sapiens) (UniProt Q8WZA2). As to the kind of experiment: Confirmatory qHTS for agonist of cAMP-regulated guanine nucleotide exchange factor 4 (EPAC2) (AID 1645884).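 Further: nucleotide exchange releases bodipy-GDP from Rap1 and this lowers its fluorescence; nearly all actives have a fitted effect of over 65% in size.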 Further: potency means the concentration at half of the fitted maximal effect. On activation: on the % scale 0 is the no-effect control and ±100 the full control effect. The note with it: EPAC2 GEF activity, Rap1B-BODIPY-GDP fluorescence; series mostly up to 154 µM.
Assay [4] concerns the target Rap guanine nucleotide exchange factor 3 (Homo sapiens) (UniProt O95398). As to the kind of experiment: Counterscreen qHTS for antagonist of cAMP-regulated guanine nucleotide exchange factor 3 (EPAC1) (AID 1645888). Further: % of control where 0% means no effect. To be noted: Rap1B-BODIPY-GDP nucleotide exchange, fluorescence; series mostly up to 154 µM. In a few lines: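 Measured: fluorescence of BODIPY-GDP bound to Rap1B, which falls as exchange proceeds. Conditions include 50 uM competing GDP, 5 and 30 min reads, and a later cAMP challenge for antagonist detection.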
(In general: A counterscreen serves to expose hits that act by an unwanted route or on another target.)

Results filed as inconclusive are left out. Unmarked numbers belong to inactive results. Active and inactive are the calls of the source. The call rests on the fitted dose curve; in most records, active means well fitted curve in the direction sought with a large enough effect; inconclusive means small, poorly fitted or top-dose-only effect, or another doubt; inactive means no such curve, though single readings can be large; an effect the other way counts as inactive or inconclusive.

Sequence of Rap guanine nucleotide exchange factor 3 (Homo sapiens) (O95398 whole entry, looked up): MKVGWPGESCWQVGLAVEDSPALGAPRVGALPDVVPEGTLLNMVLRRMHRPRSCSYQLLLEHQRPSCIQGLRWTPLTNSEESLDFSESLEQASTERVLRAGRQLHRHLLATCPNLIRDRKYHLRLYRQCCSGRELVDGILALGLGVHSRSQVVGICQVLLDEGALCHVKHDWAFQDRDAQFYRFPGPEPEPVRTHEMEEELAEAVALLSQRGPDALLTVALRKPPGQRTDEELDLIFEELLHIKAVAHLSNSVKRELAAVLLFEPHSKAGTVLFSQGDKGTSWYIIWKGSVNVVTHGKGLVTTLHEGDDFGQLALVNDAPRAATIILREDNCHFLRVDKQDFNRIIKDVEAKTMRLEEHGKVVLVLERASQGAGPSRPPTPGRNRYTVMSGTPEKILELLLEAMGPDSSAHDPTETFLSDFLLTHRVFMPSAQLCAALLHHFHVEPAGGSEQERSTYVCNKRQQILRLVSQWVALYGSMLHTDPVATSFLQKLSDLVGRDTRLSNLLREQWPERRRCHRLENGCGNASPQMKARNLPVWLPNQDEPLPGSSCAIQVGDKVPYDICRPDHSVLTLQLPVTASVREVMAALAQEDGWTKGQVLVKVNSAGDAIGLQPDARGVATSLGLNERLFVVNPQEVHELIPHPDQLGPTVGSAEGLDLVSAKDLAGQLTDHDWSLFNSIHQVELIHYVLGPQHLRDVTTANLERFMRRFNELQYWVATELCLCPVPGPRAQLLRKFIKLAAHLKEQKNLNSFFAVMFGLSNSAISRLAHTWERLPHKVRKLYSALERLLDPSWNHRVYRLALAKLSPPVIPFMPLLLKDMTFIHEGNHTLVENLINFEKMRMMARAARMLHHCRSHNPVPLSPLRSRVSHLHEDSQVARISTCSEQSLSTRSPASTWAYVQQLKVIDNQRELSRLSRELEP
Sequence of Rap guanine nucleotide exchange factor 4 (Homo sapiens) (Q8WZA2 whole entry, looked up): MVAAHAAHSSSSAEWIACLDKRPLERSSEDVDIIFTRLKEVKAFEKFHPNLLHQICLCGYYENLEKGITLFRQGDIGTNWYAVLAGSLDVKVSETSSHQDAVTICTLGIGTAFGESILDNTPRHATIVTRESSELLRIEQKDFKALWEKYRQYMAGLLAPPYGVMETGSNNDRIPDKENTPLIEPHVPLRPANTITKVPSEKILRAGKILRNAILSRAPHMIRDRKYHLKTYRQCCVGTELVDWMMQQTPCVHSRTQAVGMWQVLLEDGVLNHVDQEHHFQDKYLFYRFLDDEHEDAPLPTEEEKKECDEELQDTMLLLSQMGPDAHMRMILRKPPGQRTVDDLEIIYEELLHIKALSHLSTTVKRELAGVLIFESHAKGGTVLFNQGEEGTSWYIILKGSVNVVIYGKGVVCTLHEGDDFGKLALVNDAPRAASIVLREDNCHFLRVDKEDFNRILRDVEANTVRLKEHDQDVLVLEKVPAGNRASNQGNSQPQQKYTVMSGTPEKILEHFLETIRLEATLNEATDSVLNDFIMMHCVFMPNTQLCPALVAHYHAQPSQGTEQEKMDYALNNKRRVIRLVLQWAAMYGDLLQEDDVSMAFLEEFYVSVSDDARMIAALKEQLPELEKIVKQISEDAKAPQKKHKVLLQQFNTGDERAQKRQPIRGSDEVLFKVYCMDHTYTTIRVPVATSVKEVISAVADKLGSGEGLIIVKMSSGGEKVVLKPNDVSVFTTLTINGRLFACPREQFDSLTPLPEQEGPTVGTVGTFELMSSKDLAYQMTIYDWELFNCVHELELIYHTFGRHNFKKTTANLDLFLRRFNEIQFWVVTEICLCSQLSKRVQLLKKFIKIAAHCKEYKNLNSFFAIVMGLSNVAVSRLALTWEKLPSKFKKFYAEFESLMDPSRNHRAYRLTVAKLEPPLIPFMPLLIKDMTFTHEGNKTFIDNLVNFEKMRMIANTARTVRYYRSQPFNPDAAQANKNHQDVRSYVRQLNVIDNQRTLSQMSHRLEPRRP

On to `COC(=O)c1c(-c2ccc(OC)cc2)sc2ccc(OC)cc12`, for which the Potency result in assay [1], in assay [2], in assay [3] and in assay [4] was “inactive” each time.

Regarding `N#Cc1c(C(F)(F)F)cc(-c2ccccc2)nc1SCc1nc(N)nc(N2CCOCC2)n1`, the Potency result in assay [1], in assay [2], in assay [3] and in assay [4] was “inactive” throughout.

As for `COc1ccc(Br)cc1CNc1ccc(O)cc1`, the Potency entry in assay [1], in assay [2], in assay [3] and in assay [4] was “inactive” in each case.

Consider `CC(C)=CCc1c(O)cc2oc3c(CC=C(C)C)c(O)c(O)c(CC=C(C)C)c3c(=O)c2c1O`, for which the Potency in assay [1] was 75.7 µM (active). In addition, the Potency result in assay [2], in assay [3] and in assay [4] was “inactive” each time.

Take `Cn1c2c(c3ccccc31)CCN1CCC[C@]21c1ccccc1`: the Potency result in assay [1], in assay [2], in assay [3] and in assay [4] was “inactive” each time.

With `O=C(COc1ccccc1Cl)Nc1ccc(C(=O)c2ccc(C(=O)O)cc2)cc1`, the Potency result in assay [1], in assay [2], in assay [3] and in assay [4] was “inactive” throughout.

Take `COc1ccc(C(C(=O)NC(C)(C)C)n2c(=O)c(-c3cc4ccccc4[nH]3)nc3ccccc32)cc1` (stereo not given): the Potency entry in assay [1], in assay [2], in assay [3] and in assay [4] was “inactive” in each case.

With `CCc1nc2c(OCc3ccc(C(F)(F)F)cc3)cccn2c1N(C)C(=O)c1ccc(OC)cc1`, the Potency result in assay [1] and in assay [2] was “inactive” throughout. For the same compound, the activation in assay [3] is 16% [at 17.1 µM, percent relative to cAMP agonist control]. Besides, the activity change, negative = inhibition in assay [4] was -20.8% [at 30.8 µM].

`COc1ccccc1Nc1nc2ccc(C)cc2cc1C#N`: the Potency result in assay [1], in assay [2], in assay [3] and in assay [4] was “inactive” each time.

Consider `O=C(Cc1ccccc1Cl)Nc1ccc(S(=O)(=O)N2CCOCC2)cc1`, for which the Potency entry in assay [1], in assay [2], in assay [3] and in assay [4] was “inactive” in each case.

In the case of `CC(=O)c1ccc(N2CCN(C(=O)c3cc(-c4cccnc4)nc4ccc(Br)cc34)CC2)cc1`, the Potency entry in assay [1], in assay [2], in assay [3] and in assay [4] was “inactive” in each case.

For the compound `COc1ccc(C(=O)N/N=C/c2ccc3cccc(OCc4ccccc4)c3n2)cc1`, the Potency result in assay [1], in assay [2], in assay [3] and in assay [4] was “inactive” in each case.

For `COc1ccccc1CN(C)CC(=O)Nc1ccccc1-c1ccccc1`, the Potency entry in assay [1], in assay [2], in assay [3] and in assay [4] was “inactive” throughout.

Take `CCn1c(O)c(/C=N/NC(=O)c2ccncc2)c(=O)n(CC)c1=S`: the Potency entry in assay [1] and in assay [4] was “inactive” in each case. The Potency in assay [2] was 35.5 µM (active); in assay [3], 25.1 µM (active).

With `O=c1[nH]nc(CNc2ccc(O)cc2)c2ccccc12`, the Potency entry in assay [1], in assay [2], in assay [3] and in assay [4] was “inactive” in each case.

For the compound `Cc1ccc(CC#N)c(-c2c(CC#N)ccc(C)c2C)c1C`, the Potency result in assay [1], in assay [2], in assay [3] and in assay [4] was “inactive” throughout.

As for `CC(=O)c1ccc(NC(=O)c2ccc3c(c2)C(=O)N(c2ccccn2)C3=O)cc1`, in assay [1], the Potency is 8.49 µM (active). For the same compound, the Potency entry in assay [2], in assay [3] and in assay [4] was “inactive” throughout.

Regarding `COc1ccc(NC(=O)COC(=O)c2ccc(S(=O)(=O)N(C)c3ccccc3OC)cc2)cc1OC`, the Potency result in assay [1], in assay [2], in assay [3] and in assay [4] was “inactive” in each case.

As for `COC(=O)c1nc2nc(C)cc(=O)n2[nH]1`, the Potency entry in assay [1], in assay [2], in assay [3] and in assay [4] was “inactive” each time.

As for `C=C(C)Cn1c(C)cc(C)c(S(=O)(=O)c2ccc(C)cc2)c1=O`, the Potency entry in assay [1], in assay [2], in assay [3] and in assay [4] was “inactive” throughout.

In the case of `O=C(O)CSc1cc(NS(=O)(=O)c2ccc(Cl)cc2)c2ccccc2c1O`, in assay [1], the Potency is 75.7 µM (active). Further, the Potency entry in assay [2], in assay [3] and in assay [4] was “inactive” throughout.

Consider `O=C(Cn1cnc2c(nnn2Cc2ccccc2)c1=O)N1CCN(c2ccccc2)CC1`, for which the Potency entry in assay [1], in assay [2], in assay [3] and in assay [4] was “inactive” each time.

As for `COc1cc(/C=C2\C(=N)N3N=C(S(C)(=O)=O)SC3=NC2=O)cc(OC)c1OCCOc1ccccc1C`, the Potency in assay [1] was 67.5 µM (active). Besides, the Potency result in assay [2], in assay [3] and in assay [4] was “inactive” each time.

For `O=C1C(O)=CC(=C(c2ccccc2)c2ccccc2)c2ccccc21`, the Potency result in assay [1], in assay [2], in assay [3] and in assay [4] was “inactive” in each case.

As for `O=C(c1sc2cc(F)ccc2c1Cl)N1CCN(c2ccccc2)CC1`, the Potency entry in assay [1], in assay [2], in assay [3] and in assay [4] was “inactive” in each case.

Consider `O=S(=O)(O)c1ccc2c(c1)C(C(Cl)(Cl)Cl)OC(C(Cl)(Cl)Cl)O2` (stereo not given), for which the Potency in assay [1] was 31.6 µM (active). Moreover, the Potency result in assay [2] was “inactive”. In assay [3], the activation was 2.99% [at 17.1 µM, percent relative to cAMP agonist control]. Also, the activity change, negative = inhibition in assay [4] was -10.8% [at 30.8 µM].

As to `Cc1oc2cc([N+](=O)[O-])c(O)c([N+](=O)[O-])c2c1C(=O)c1ccc(Br)cc1`, the Potency in assay [1] was 75.7 µM (active). The Potency result in assay [2], in assay [3] and in assay [4] was “inactive” each time.

With `COc1ccc(OC)c(C(=O)c2ccc(Cl)cc2)c1`, the Potency result in assay [1] and in assay [2] was “inactive” each time. Besides, the activation in assay [3] was 8.77% [at 17.1 µM, percent relative to cAMP agonist control]. For the same compound, in assay [4], the activity change, negative = inhibition is 5.43% [at 30.8 µM].

Regarding `Cc1nc2cc(-c3ccsc3-n3c(C)ccc3C)[nH]n2c(=O)c1Cl`, the Potency in assay [1] is 37.9 µM (active). Moreover, the Potency entry in assay [2], in assay [3] and in assay [4] was “inactive” each time.

In the case of `Cc1nn(-c2ccccc2)c(Cl)c1/C=N/Nc1ccc(S(=O)(=O)Nc2ccccc2C(=O)O)cc1[N+](=O)[O-]`, in assay [1], the Potency is 42.6 µM (active). The Potency entry in assay [2], in assay [3] and in assay [4] was “inactive” in each case.
